Screening data deposited in PubChem by National Center for Advancing Translational Sciences (NCATS).
Pf growth 48h: inhibits P. falciparum growth in the first generation, 48 h; P. falciparum luciferase growth in erythrocytes, 48 h; Potency, µM (series often up to 28.7 µM), for the others: at the highest dose activity change, negative = inhibition, usual class: inhibitors; 5.9% of 310,000 active; AID 504832; note: potency is the fitted concentration of half-maximal effect; % is set by controls: 0 for no effect and ±100 for the full control effect
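Parasite viability was followed by luminescence of a genomically integrated firefly luciferase. Cultures held 0.1% parasitemia at 2% hematocrit (final), incubated under 5% CO2 at 37 C.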
NS1 inh: blocks influenza NS1 protein function. AID 2326. Potency, µM (doses to about 46.1 µM), inactives show top-dose activity, positive = more growth. 0.4% of 270,000 active; calls by dose curve; note: potency is the fitted concentration of half-maximal effect; actives are rising curves; nearly all actives have a fitted effect of over 50% in size
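Growth recovery, yeast-based: influenza A NS1 expressed in S. cerevisiae causes slow growth, and suppressors are detected by OD600. The parent strain without NS1 is used as positive control.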
Shiga toxin inh: Shiga toxin inhibition. inhibition, % at 38.7 µM. 9.2% of 290,000 active. Vero cells, Shiga toxin protein synthesis inhibition reporter; in the data active = inhibition mostly above about 28%, no sharp cut-off; inactive = mostly below about 43%; note: 0% is about no effect
Pf growth 96h: inhibits malaria parasite growth, 96 h; P. falciparum luciferase reporter growth, 96 h; Potency, µM (doses to about 28.7 µM), without a hit: at the highest dose activity change, negative = inhibition, most hits filed as inhibitors; 6.9% of 320,000 active; AID 504834; note: potency is the fitted concentration of half-maximal effect; % is set by controls: 0 for no effect and ±100 for the full control effect
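Two-generation exposure (96 h) targets delayed-death phenotype. Reporter parasites carrying integrated firefly luciferase, in red cells at 2% hematocrit and 0.05% parasitemia final, kept at 37 C, 5% CO2; luminescence loss indicates inhibition.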
CHX counter: counter-screen for Shiga toxin inhibitors: cycloheximide protein synthesis inhibition | cell reporter, cycloheximide protein synthesis inhibition counterscreen | max response, % | 12% of 300,000 active; in the data active = max response mostly above about 13%, no sharp cut-off; inactive = mostly below about 14%; note: read at 38.3 µM for the half of the compounds with a filed dose; 0% is about no effect
Giardia FBPA inh: inhibitors of Giardia lamblia fructose-1,6-bisphosphate aldolase. Potency, µM (top dose mostly 59.6 µM), for inactives: top-dose activity, negative = inhibition, most hits filed as inhibitors. A8B2U2. purified Giardia FBPA. 0.71% of 290,000 active; note: potency is the fitted concentration of half-maximal effect; % is set by controls: 0 for no effect and ±100 for the full control effect; nearly all actives have a fitted effect of over 55% in size
Target sequence (A8B2U2 whole entry, looked up): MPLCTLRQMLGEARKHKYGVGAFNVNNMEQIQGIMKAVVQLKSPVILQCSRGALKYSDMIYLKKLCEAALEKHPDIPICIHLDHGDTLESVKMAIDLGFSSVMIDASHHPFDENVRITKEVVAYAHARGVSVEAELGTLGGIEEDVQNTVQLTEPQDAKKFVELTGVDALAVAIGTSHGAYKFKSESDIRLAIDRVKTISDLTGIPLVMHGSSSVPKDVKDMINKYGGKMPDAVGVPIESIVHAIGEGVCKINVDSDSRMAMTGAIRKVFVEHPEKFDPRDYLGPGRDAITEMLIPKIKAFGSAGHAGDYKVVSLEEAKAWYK
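Giardia FBPA (40 nM reagent) was preincubated 10 min at RT with compound (up to 57.5 uM final), then substrate plus GAPDH/TPI/NAD/arsenate coupling system with diaphorase/resazurin was added; resorufin fluorescence (525/598 nm) was read after 20 min.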
Starred values were filed as active, the others as inactive; [ ] = remark or other dose. This is a sample that favours compounds with a hit; in the whole collection about 21% have one here. Unless noted, calls come from the whole dose curve; as a rule, active = well fitted curve in the direction sought with a large enough effect; inconclusive = small, poorly fitted or top-dose-only effect, or another doubt; inactive = no such curve, though single readings can be large; an effect the other way counts as inactive or inconclusive.

What do the screens show for `COc1ccccc1-c1c(-c2ccc(O)cc2O)n[nH]c1C(F)(F)F`?
Pf growth 48h: inconclusive; NS1 inh: 5.4%; Shiga toxin inh: -5.2; Pf growth 96h: 13.1µM*; CHX counter: -0.4; Giardia FBPA inh: 14.7%

How did O=C(O)c1cccc2c1/C(=N/Nc1ccc([N+](=O)[O-])cc1[N+](=O)[O-])c1ccccc1-2 do in these assays?
NS1 inh: -0.7%; Shiga toxin inh: -4.6; Pf growth 96h: 11.6%; CHX counter: -0.9; Giardia FBPA inh: -0.2%

Results for Cc1ccc(-c2nc3ccccc3c(=O)n2CCCN2CCOCC2)cc1 ?
Pf growth 48h: -8.0%; NS1 inh: 0.7%; Shiga toxin inh: 53.6*; Pf growth 96h: inconclusive; CHX counter: 15.1; Giardia FBPA inh: -0.1%

How did O=C(Nc1nc2c(s1)C(=O)CCC2)c1ccccc1 do in these assays?
Pf growth 48h: 391.4%; NS1 inh: -61.9%; Shiga toxin inh: 48.3; Pf growth 96h: inconclusive; CHX counter: 42.9*; Giardia FBPA inh: 2.0%

What do the screens show for `CN(CC(=O)Nc1c(Cl)cccc1Cl)C(=O)C1CC(=O)N(Cc2ccccc2)C1` (stereo not given)?
Pf growth 48h: 3.9%; Pf growth 96h: inconclusive

Results for O=C(NC1CC(=O)c2sccc21)c1ccc(Cl)cc1Cl (stereo not given) ?
Pf growth 48h: 120.2%; NS1 inh: -4.6%; Shiga toxin inh: 33.4; Pf growth 96h: 86.4%; CHX counter: 31.5*; Giardia FBPA inh: 2.2%

What do the screens show for `Cc1ccc(C(=O)CNc2ccccc2C)cc1`?
Pf growth 48h: 57.3%; NS1 inh: -59.6%; Shiga toxin inh: 118.2*; Pf growth 96h: -5.7%; CHX counter: 42.2*; Giardia FBPA inh: -0.5%

How did CCOCCn1c(CN2CCN(CCO)CC2)nc2c1c(=O)n(C)c(=O)n2C do in these assays?
Pf growth 48h: 39.3%; NS1 inh: -7.4%; Shiga toxin inh: 14.5; Pf growth 96h: 19.9%; CHX counter: -3.0; Giardia FBPA inh: -12.5%

How did COCC(=O)N1CCC(Oc2ccc(C(=O)NCc3cc(C)no3)cc2)CC1 do in these assays?
Pf growth 48h: 8.2%; NS1 inh: inconclusive; Shiga toxin inh: 7.2; Pf growth 96h: 4.15µM*; CHX counter: -0.6; Giardia FBPA inh: 5.7%

How did COc1ccccc1NC(=O)C(C)OC(=O)C(C)SCC(=O)Nc1ccc(C)cc1 (stereo not given) do in these assays?
Pf growth 48h: -1.4%; Pf growth 96h: 22.0%

Results for Cc1ccc(C#CC[N+](C)(C)CC#Cc2ccccc2)cc1 ?
Pf growth 48h: 2.33µM*; NS1 inh: 6.8%; Shiga toxin inh: 1.7; Pf growth 96h: 5.86µM*; CHX counter: 0.9; Giardia FBPA inh: -24.2%

What do the screens show for `COc1ccc2nc(NC(C)=O)sc2c1`?
Pf growth 48h: 142.0%; NS1 inh: -10.3%; Shiga toxin inh: 82.5*; CHX counter: 41.6*; Giardia FBPA inh: 1.0%

How did O=C(CCc1ccccc1)Nc1ccncc1 do in these assays?
Pf growth 48h: 10.9%; NS1 inh: -1.4%; Shiga toxin inh: 1.8; CHX counter: 0.4; Giardia FBPA inh: 2.9%

How did O=C(/C=C/c1ccccc1)N1CCCC1CO (stereo not given) do in these assays?
Giardia FBPA inh: -2.2%[12.9 µM]

What do the screens show for `O=C(NCCCn1ccnc1)c1noc2c1CCc1ccccc1-2`?
Pf growth 48h: -11.2%; NS1 inh: -19.3%; Shiga toxin inh: 47.2; Pf growth 96h: 28.3%; CHX counter: 1.2; Giardia FBPA inh: inconclusive

Results for Cc1cc(Br)ccc1OCC(=O)NC1CCCC1 ?
Pf growth 48h: 10.0%; NS1 inh: -14.4%; Shiga toxin inh: 51.6*; Pf growth 96h: -26.7%; CHX counter: 35.2*; Giardia FBPA inh: -1.2%

How did Cc1noc(C)c1C(=O)N1CCC2(CCN(C(=O)NC(C)C)CC2)CC1 do in these assays?
Giardia FBPA inh: 0.8%
